# Experimental data as given in PubChem BioAssay (NCATS).
# Values joined by “and” are separate entries in the source; they are usually repeats but may differ in a detail not shown here. Equal entries are not always repeated. Active and inactive are the calls of the source. A call without a number means that no potency is given here. Unless noted, calls follow the shape of the dose curve; as a rule, active = well fitted curve in the direction sought with a large enough effect; inconclusive = small, poorly fitted or top-dose-only effect, or another doubt; inactive = no such curve, though single readings can be large; an effect the other way counts as inactive or inconclusive.
# How the values were obtained:
# [1] = qHTS Assay for Identification of Small Molecule Antagonists for Thrombopoietin (TPO) Signaling Pathway (AID 918); details: TPO-dependent cell signaling reporter, antagonist mode; also: potency is read from the fitted curve at half-maximal effect; nearly all actives have a fitted effect of over 60% in size
# In short: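 First, Ba/F3 reporter cells expressing human TPO receptor were held overnight without IL-3. Next, compound and 26 pM TPO were added. After 24 hrs incubation at 37 C, luciferase luminescence under the Glycoprotein IIb promoter was recorded.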
# [2] = target: Glutathione peroxidase 1 (Homo sapiens) (UniProt P07203); experiment: Primary qHTS Assay for Inhibitors of Recombinant Selenoprotein Glutathione Peroxidase 1 (GPX1) (AID 1845191); details: recombinant GPX1, GR-coupled NADPH fluorescence, 15 min; series mostly up to 48.8 µM; also: nearly all actives have a fitted effect of over 65% in size
# In short: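 GR-coupled assay: compounds preincubated 30 min at room temperature with GPX1, then reaction started with CHP; final 10 nM GPX1, 1 mM GSH, 0.5 mM CHP, 0.5 mM NADPH, 100 nM GR, 0.01% BSA, pH 7.5 Tris buffer. NADPH fluorescence (340/450 nm) read at 0 and 15 min.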
# [3] = NCATS anti-infectives library activity on HEK293 viability as a counter-qHTS vs the C. elegans viability qHTS (AID 1745854); details: HEK293 viability counter-screen; series mostly up to 41.8 µM;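 also: HEK293 cells exposed to compounds for 24 hr before the viability read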
# In short: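 Cytotoxicity in human HEK293 cells is measured by ATP-dependent CellTiter-Glo luminescence following a 24 hr incubation with titrated library compounds at 37C. Top final concentration is 41.7 uM.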
# [4] = NCATS anti-infectives library activity on the primary C. elegans qHTS viability assay (AID 1745855; calls by dose curve); details: C. elegans worm area imaging, day 7; series mostly up to 41.8 µM
# In short: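 Viability is taken from GFP fluorescence of PE254-GFP-FLuc C. elegans imaged by laser cytometry over 7 days. Ten L1 worms per well grow at 21 °C on TOP10 E. coli capsules with titrated compound; levamisole marks toxicity.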
# [5] = Cell Viability - HepG2 (AID 433; calls by dose curve;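 also: potency is read from the fitted curve at half-maximal effect; potency for ATP loss meaning cytotoxicity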); details: qHTS
# In short: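 Cytotoxicity read as ATP loss (CellTiter-Glo luminescence) after 40 hr compound exposure of HepG2, 1500 cells/well, 37 °C. AC50 by Hill equation; 0% set by DMSO, 100% inhibition by 100 uM tamoxifen.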
# [6] = Cell Viability - MRC5 (AID 434; calls by dose curve;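 also: potency is read from the fitted curve at half-maximal effect; potency reflects cytotoxicity seen as loss of intracellular ATP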); details: MRC5 lung fibroblast viability, qHTS
# In short: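 MRC5 normal human lung fibroblasts, 1500 cells/well, exposed to compound for 40 hr at 37 C. Cellular ATP was read by CellTiter-Glo luminescence; data normalized to DMSO and 100 uM tamoxifen, with AC50 from Hill fits.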
# [7] = Cell Viability - N2a (AID 540); details: N2a mouse neuroblastoma cell viability; at 92.2 µM (top of the series); also: nearly all actives have a fitted effect of over 45% in size
# In short: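 First, 1500 N2a cells per well incubate 5 hr at 37 °C; next, compounds are added and incubated 40 hr at 37 °C; finally CellTiter-Glo is added and luminescence read after 20 min, with AC50 derived by Hill modeling.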
# [8] = Cell Viability - NIH 3T3 (AID 541); details: NIH 3T3 cell viability, qHTS; at 92.2 µM (top of the series); also: nearly all actives have a fitted effect of over 25% in size
# In short: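 AC50 values reflect concentration-dependent loss of intracellular ATP in NIH 3T3 cells after 40 hr treatment in complete culture medium, quantified by luciferase-based luminescence.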
# [9] = Cell Viability - HUV-EC-C (AID 542); details: HUV-EC-C endothelial cell viability, qHTS; series mostly up to 92.2 µM; also: nearly all actives have a fitted effect of over 35% in size
# In short: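 Decrease in cellular ATP, quantified by luciferase luminescence, reflects toxicity in normal human vascular endothelial HUV-EC-C cells given compound for 40 hr in complete culture medium. Values are AC50s from concentration-response curves.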
# [10] = Cell Viability - Renal Proximal Tubule (AID 545); details: renal proximal tubule cells viability; series mostly up to 91.7 µM; also: nearly all actives have a fitted effect of over 40% in size
# In short: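 Viability taken as intracellular ATP (CellTiter-Glo luminescence) after 40 hr, 37 °C compound treatment of primary proximal tubule cells from rat kidney, 1000 cells/well; Hill-equation fits of qHTS concentration-response data gave AC50.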
# [11] = Cell Viability - Mesenchymal (AID 546); details: mesenchymal cells viability, qHTS; series mostly up to 91.7 µM;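 also: cells exposed to compound for 40 hours before reading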
# In short: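 Human kidney mesenchymal cells from normal renal glomeruli, 1000 cells/well, rested 5 hr at 37 °C, then treated 40 hr at 37 °C in complete medium. Cellular ATP read by CellTiter-Glo luminescence; AC50 from Hill-equation fits.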
# [12] = target: Estrogen receptor (Homo sapiens) (UniProt P03372); experiment: qHTS assay for small molecule antagonists of estrogen receptor alpha signaling (AID 588513; active = well fitted curve in the direction sought with a large enough effect in the signal ratio, with a control signal flat, not every such curve was filed as active; inconclusive = small, poorly fitted or top-dose-only effect, or effect the other way, or a change in a side signal; inactive = no such curve, though single readings can be large or run the other way; the % refers to the signal ratio; also: potency is read from the fitted curve at half-maximal effect); details: ER-alpha-UAS-bla HEK293, beta-lactamase ratio, antagonist mode; series mostly up to 76.9 µM
# In short: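 Antagonist mode: inhibition of 0.5 nM 17-beta-estradiol-driven beta-lactamase reporter in HEK 293 ER-alpha-UAS-bla cells, 18 h at 37C, CCF4 readout after 2 h at RT. Normalised to estradiol and DMSO; titration fitted to Hill.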
# [13] = target: Estrogen receptor (Homo sapiens) (UniProt P03372); experiment: qHTS assay for small molecule agonists of estrogen receptor alpha signaling (AID 588514; calls by dose curve; also: nearly all actives have a fitted effect of over 70% in size); details: ER-alpha-UAS-bla HEK293, beta-lactamase ratio, 18 h; series mostly up to 76.8 µM
# In short: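 Reporter-gene assay. […] controls beta-lactamase in HEK 293 GripTite cells; after 18 hrs with compound, CCF4 substrate is added for 2 hrs and fluorescence is read.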
# [14] = target: Androgen receptor (Homo sapiens) (UniProt P10275); experiment: qHTS assay for small molecule agonists of androgen receptor signaling (AID 588515; active = well fitted curve in the direction sought with a large enough effect in the signal ratio, with a control signal flat; inconclusive = small, poorly fitted or top-dose-only effect, or effect the other way, or a change in a side signal; inactive = no such curve, though single readings can be large or run the other way; the % refers to the signal ratio); details: AR-UAS-bla HEK293, beta-lactamase ratio, agonist 16 h; stronger effect = higher value
# In short: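 EC50 and efficacy came from Hill fits of titrations (up to 92 uM) normalized to 30 nM R1881 as 100% and DMSO as 0%. Compound exposure was 16 h at 37 C on AR-UAS-bla HEK293 cells, with a 405/460/530 nm CCF4 fluorescence read.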
# [15] = target: Androgen receptor (Homo sapiens) (UniProt P10275); experiment: qHTS assay for small molecule antagonists of androgen receptor signaling (AID 588516; active = well fitted curve in the direction sought with a large enough effect in the signal ratio, with a control signal flat, not every such curve was filed as active; inconclusive = small, poorly fitted or top-dose-only effect, or effect the other way, or a change in a side signal; inactive = no such curve, though single readings can be large or run the other way; the % refers to the signal ratio); details: AR-UAS-bla HEK293, beta-lactamase ratio, antagonist mode, 16 h; series mostly up to 76.8 µM
# In short: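 Antagonist mode: inhibition of R1881-stimulated (10 nM final) bla reporter in GeneBLAzer AR HEK 293 cells, 16 h at 37C, compounds titrated. IC50 and efficacy from Hill-equation fits of 405/460–530 nm FRET ratios.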
# [16] = target: Glucocorticoid receptor (Homo sapiens) (UniProt P04150); experiment: qHTS assay for small molecule agonists of glucocorticoid receptor signaling (AID 588532; active = well fitted curve in the direction sought with a large enough effect in the signal ratio, with a control signal flat; inconclusive = small, poorly fitted or top-dose-only effect, or a change in a side signal; inactive = no such curve, though single readings can be large or run the other way; the % refers to the signal ratio); details: HeLa MMTV-bla, beta-lactamase ratio, agonist, 18 h; stronger effect = higher value; percent of dexamethasone control, DMSO zero
# In short: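 HeLa GRE-bla reporter cells; 18 h compound exposure at 37 C; 2 h CCF4 loading at room temperature; fluorescence at 460 and 530 nm; EC50 by Hill equation.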
# [17] = target: Peroxisome proliferator-activated receptor delta (Homo sapiens) (UniProt Q03181); experiment: qHTS assay for small molecule agonists of peroxisome proliferator-activated receptor delta signaling (AID 588534; calls by dose curve); details: HEK293T PPARdelta-UAS-bla, beta-lactamase ratio, 18 h; series mostly up to 76.7 µM
# In short: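 Reporter cells were plated and held 5 hrs at 37 C before compounds were added. After 18 hrs at 37 C, CCF4 dye was loaded for 2 hrs at RT and fluorescence measured.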
# [18] = qHTS assay for small molecule antagonists of peroxisome proliferator-activated receptor delta signaling (AID 588535; active = well fitted inhibition curve with a large enough effect in the signal ratio, with a control signal flat, not every such curve was filed as active; inconclusive = small, poorly fitted or top-dose-only effect, or effect the other way, or a change in a side signal; inactive = no such curve, though single readings can be large or run the other way; the % refers to the signal ratio;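 as to max response: cells co-treated with a PPAR-delta agonist as stimulator during compound exposure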); details: HEK293T PPARd-UAS-bla, beta-lactamase FRET ratio, 18 h; 460 nm channel
# In short: (§1)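 Cells were seeded at 4000 per well in assay medium containing 2% charcoal/dextran FBS and held 5 hrs at 37 C. Compounds were then added for 18 hrs. CCF4 substrate was applied for 2 hrs at room temperature before fluorescence reading.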
# [19] = target: Peroxisome proliferator-activated receptor delta (Homo sapiens) (UniProt Q03181); experiment: as above; details: HEK293T PPARd-UAS-bla, beta-lactamase FRET ratio, 18 h; series mostly up to 76.7 µM
# In short: as §1
# [20] = target: Vitamin D3 receptor (Homo sapiens) (UniProt P11473); experiment: qHTS assay for small molecule antagonists of vitamin D receptor signaling (AID 588541; calls by dose curve;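 also: receptor activated by calcitriol during compound treatment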); details: HEK293T VDR-UAS-bla, beta-lactamase ratio, antagonist mode; series mostly up to 76.7 µM
# In short: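 VDR-UAS-bla HEK293T cells in 2% charcoal-stripped FBS were stimulated with 1-alpha,25-dihydroxyvitamin D3 (3 nM final) plus compound for 16 h at 37 C. The beta-lactamase CCF4 readout was normalized to 50 nM agonist and DMSO, and Hill fits gave IC50.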
# Androgen receptor (Homo sapiens), sequence (P10275 whole entry, looked up): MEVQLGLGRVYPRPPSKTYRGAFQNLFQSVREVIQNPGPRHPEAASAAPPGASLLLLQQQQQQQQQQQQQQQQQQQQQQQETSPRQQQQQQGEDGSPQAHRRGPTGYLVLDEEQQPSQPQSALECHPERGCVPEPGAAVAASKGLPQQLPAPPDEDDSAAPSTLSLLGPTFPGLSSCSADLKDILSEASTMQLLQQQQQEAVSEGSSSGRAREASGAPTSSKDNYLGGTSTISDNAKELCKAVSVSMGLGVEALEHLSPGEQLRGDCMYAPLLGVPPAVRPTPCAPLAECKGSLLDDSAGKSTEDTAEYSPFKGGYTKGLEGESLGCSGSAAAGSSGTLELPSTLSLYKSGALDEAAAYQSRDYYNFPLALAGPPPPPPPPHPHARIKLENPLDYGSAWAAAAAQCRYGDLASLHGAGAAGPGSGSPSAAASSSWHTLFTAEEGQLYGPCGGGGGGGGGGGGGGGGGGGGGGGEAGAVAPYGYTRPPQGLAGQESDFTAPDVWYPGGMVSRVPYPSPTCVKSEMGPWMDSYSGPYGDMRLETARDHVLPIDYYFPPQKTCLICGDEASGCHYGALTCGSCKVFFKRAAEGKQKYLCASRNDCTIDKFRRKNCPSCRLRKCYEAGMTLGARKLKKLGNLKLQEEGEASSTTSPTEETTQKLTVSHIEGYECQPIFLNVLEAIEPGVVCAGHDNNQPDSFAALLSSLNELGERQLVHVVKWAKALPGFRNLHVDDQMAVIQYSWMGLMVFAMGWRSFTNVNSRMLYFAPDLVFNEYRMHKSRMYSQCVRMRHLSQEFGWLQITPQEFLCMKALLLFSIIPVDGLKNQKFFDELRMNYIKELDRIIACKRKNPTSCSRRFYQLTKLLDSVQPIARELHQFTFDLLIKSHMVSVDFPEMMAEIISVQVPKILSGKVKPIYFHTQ
# Estrogen receptor (Homo sapiens), sequence (P03372 whole entry, looked up): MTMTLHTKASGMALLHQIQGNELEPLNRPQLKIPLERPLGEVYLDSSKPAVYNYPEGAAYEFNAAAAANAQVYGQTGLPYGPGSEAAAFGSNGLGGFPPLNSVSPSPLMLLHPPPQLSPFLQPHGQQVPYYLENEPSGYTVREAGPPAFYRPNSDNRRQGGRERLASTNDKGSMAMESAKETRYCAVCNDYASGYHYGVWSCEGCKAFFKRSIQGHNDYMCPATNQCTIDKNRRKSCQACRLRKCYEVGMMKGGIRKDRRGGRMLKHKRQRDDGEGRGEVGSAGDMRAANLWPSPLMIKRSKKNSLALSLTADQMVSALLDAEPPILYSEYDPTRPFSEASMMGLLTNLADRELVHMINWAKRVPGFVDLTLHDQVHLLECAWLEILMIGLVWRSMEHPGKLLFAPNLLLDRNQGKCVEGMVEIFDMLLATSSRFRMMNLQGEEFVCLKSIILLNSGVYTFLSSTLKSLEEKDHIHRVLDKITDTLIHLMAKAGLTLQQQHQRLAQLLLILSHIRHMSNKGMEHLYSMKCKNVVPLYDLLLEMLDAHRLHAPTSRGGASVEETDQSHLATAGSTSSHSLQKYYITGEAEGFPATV
# Glucocorticoid receptor (Homo sapiens), sequence (P04150 whole entry, looked up): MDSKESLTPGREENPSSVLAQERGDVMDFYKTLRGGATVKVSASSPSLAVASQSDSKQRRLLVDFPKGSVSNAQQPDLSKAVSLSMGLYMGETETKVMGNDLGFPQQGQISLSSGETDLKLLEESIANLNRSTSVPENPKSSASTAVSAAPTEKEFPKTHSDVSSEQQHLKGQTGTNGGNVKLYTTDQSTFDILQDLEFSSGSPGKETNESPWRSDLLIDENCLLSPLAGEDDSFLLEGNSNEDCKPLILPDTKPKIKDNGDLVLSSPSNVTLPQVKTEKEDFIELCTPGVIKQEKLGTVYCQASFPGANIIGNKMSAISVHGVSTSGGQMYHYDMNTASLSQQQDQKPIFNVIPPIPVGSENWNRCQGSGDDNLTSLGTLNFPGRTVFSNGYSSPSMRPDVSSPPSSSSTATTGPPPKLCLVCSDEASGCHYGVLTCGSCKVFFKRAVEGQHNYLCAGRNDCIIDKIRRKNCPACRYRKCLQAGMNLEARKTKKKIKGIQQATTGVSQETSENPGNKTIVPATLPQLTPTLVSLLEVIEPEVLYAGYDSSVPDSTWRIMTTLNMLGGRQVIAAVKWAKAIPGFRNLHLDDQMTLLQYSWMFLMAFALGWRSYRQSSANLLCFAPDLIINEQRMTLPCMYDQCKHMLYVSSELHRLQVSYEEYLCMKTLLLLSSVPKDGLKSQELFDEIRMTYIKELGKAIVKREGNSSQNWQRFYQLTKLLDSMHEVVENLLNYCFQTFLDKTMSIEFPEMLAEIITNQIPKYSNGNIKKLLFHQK
# Peroxisome proliferator-activated receptor delta (Homo sapiens), sequence (Q03181 whole entry, looked up): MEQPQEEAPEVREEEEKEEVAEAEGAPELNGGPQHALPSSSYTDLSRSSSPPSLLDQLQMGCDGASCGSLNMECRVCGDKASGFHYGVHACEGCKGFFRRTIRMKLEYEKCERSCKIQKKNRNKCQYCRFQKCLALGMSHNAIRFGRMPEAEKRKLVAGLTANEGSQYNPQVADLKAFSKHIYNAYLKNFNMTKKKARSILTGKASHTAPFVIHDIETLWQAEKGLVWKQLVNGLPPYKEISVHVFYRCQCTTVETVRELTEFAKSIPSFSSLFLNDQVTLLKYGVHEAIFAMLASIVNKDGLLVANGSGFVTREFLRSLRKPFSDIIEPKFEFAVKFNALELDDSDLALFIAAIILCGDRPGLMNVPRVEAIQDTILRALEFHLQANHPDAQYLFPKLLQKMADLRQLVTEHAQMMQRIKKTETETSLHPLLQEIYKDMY
# Glutathione peroxidase 1 (Homo sapiens), sequence (P07203 whole entry, looked up): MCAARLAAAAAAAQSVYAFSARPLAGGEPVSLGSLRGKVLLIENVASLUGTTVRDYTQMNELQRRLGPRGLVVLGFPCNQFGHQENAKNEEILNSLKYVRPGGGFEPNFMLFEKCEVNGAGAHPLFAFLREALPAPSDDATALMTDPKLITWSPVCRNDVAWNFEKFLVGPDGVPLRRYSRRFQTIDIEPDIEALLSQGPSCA
# Vitamin D3 receptor (Homo sapiens), sequence (P11473 whole entry, looked up): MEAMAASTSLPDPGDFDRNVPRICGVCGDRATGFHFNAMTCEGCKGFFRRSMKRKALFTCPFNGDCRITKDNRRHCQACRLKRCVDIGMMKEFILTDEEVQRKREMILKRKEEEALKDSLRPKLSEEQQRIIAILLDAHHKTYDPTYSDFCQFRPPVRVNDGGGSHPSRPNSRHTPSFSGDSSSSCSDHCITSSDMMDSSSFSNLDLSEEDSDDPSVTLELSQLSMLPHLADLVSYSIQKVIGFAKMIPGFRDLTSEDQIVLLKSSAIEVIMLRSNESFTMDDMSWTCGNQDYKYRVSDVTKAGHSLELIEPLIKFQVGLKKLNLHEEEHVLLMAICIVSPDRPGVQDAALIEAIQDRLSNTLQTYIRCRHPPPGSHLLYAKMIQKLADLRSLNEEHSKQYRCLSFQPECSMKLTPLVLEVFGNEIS
smiles,measurement,setting,value
CN1[C@@H]2CC[C@H]1CC(O[C@@H](c1ccccc1)c1ccc(Cl)cc1)C2 (stereo not given in full),Potency,[1],12.6 µM (active)
CN(C(=O)Cc1ccccc1)[C@H](CN1CCCC1)c1ccccc1,Potency,[2],inactive
O=NN1CCCC1c1cccnc1 (stereo not given),Potency,[3],inactive
same,Potency,[4],inactive
CC(C)(c1ccc(OCC2CO2)cc1)c1ccc(OCC2CO2)cc1 (stereo not given),Potency,[5],> 92 µM (inactive)
same,Potency,[6],> 92 µM (inactive)
same,"activity change, negative = cytotoxicity",[7],-4.11% (inactive)
same,"activity change, negative = cytotoxicity",[8],-5.07% (inactive)
same,outcome,[9],inactive
same,outcome,[10],inactive
same,outcome,[11],inactive
same,Potency,[12],31.6 µM [inconclusive] (active)
same,Potency,[13],inactive
same,activation,[14],11.4% (inactive) and -15.4% (inactive)
same,outcome,[15],inactive
same,activation,[16],-1.68% (inactive) and 2.51% (inactive)
same,Potency,[17],inactive
same,max response,[18],35.6%
same,outcome,[19],inactive
same,outcome,[20],inactive
